Hit rate of the full screen: of about 390,000 compounds, about 4,700 (1.2%) were called active. Inconclusive results (about 4%) are left out. The call rests on the fitted dose curve; in most records, active means well fitted inhibition curve with a large enough effect; inconclusive means small, poorly fitted or top-dose-only effect, or another doubt; inactive means no such curve, though single readings can be large or run the other way. Only a selection was taken, and actives are over-represented in it overall.

From PubChem BioAssay AID588591 (National Center for Advancing Translational Sciences (NCATS), 2011) come the findings set out here.
On the % scale 0 is the no-effect control and ±100 the full control effect; potency means the concentration at half of the fitted maximal effect.

DNA polymerase eta (Homo sapiens), sequence (Q9Y253 whole entry, looked up): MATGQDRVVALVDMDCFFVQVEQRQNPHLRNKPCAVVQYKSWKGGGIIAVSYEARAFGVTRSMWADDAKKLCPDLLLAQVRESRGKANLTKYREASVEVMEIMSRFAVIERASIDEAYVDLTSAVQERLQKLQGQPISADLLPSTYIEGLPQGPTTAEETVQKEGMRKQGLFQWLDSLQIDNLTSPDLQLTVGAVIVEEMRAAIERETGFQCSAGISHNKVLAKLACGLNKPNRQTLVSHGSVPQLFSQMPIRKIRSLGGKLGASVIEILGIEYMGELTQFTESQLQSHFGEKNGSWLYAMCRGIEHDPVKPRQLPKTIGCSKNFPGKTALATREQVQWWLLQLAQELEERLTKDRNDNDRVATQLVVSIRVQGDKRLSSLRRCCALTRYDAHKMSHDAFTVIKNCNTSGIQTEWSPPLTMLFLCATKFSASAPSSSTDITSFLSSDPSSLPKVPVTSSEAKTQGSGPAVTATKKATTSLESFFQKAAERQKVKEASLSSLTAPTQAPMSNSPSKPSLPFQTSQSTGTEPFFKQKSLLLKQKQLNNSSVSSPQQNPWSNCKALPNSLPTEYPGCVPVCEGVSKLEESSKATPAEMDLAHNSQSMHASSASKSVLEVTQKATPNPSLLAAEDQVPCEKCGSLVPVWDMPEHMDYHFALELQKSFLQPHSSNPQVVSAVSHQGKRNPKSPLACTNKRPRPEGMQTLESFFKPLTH

For the experiment, the target named is DNA polymerase eta (Homo sapiens) (UniProt Q9Y253). Put plainly: qHTS for Inhibitors of Polymerase Eta. As to conditions: recombinant Pol eta, fluorescent DNA replication assay; series mostly up to 114 µM; activity change, negative = inhibition: at the top concentration. Summed up:
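Fluorescent replication assay: 50 nM final substrate added after a 15 min room-temperature compound preincubation with 10 nM enzyme. Signal taken at 0 min and again at 10 min.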
Regarding `Cc1ccccc1NC(=O)c1ccc(COc2ccc3c(C)cc(=O)oc3c2)cc1`, the “activity change, negative = inhibition” value was 20.7% (inactive).

With `CC(C)(C)OC(=O)N1CCC(c2c(C(=O)N3CCc4ccccc4C3)cnn2-c2ccc(F)cc2)CC1`, the “activity change, negative = inhibition” value was -11.6% (inactive).

Consider `CCCCN1CC(c2nc3ccccc3n2CCCCOc2ccc(C)cc2C)CC1=O` (centres undefined), for which the “activity change, negative = inhibition” value is -17.9% (inactive).

With `O=C1OC(C(=O)Nc2cccc(Br)c2)Cc2ccccc21` (centres undefined), the “activity change, negative = inhibition” value was -1.35% (inactive).

As to `CCn1c(SCC(=O)NCc2ccco2)nnc1-c1ccc(N)cc1`, the “activity change, negative = inhibition” value was -9.66% (inactive).

Consider `Cc1ccc(OCC(=O)OCc2cc(=O)n3nc(C4CC4)sc3n2)cc1`, for which the “activity change, negative = inhibition” value was -7.78% (inactive).

Turning to `Cc1ccccc1C(=O)Nc1nnc(S(=O)(=O)N(C)c2ccc(Cl)cc2)s1`, the “activity change, negative = inhibition” value is -1.26% (inactive).

With `COc1cccc(NC(=O)CN2C(=O)c3ccccc3Sc3ncccc32)c1`, the “activity change, negative = inhibition” value is 7.35% (inactive).

As to `COc1cc(NC(=O)CSc2nc3nc(C)c(Cc4ccc(C)cc4)c(C)n3n2)cc(OC)c1OC`, the “activity change, negative = inhibition” value was -14% (inactive).

In the case of `Cc1ccc(Cl)cc1N1CCN(C(=O)c2cnc3c(-c4ccc(F)cc4)c(C)nn3c2C)CC1`, the “activity change, negative = inhibition” value is 7.55% (inactive).

For the compound `COc1ccc(-c2nn(CC(=O)NC3CCCC3)c3c2cnc2ccc(F)cc23)cc1`, the “activity change, negative = inhibition” value is -14.2% (inactive).

`COc1ccccc1OC(C)C(=O)Nc1ccc(S(=O)(=O)Nc2nccs2)cc1` (centres undefined): the “activity change, negative = inhibition” value was -2.56% (inactive).

Turning to `Cc1cccc(C(=O)N2c3nc(-c4ccco4)nn3C3(CCCCC3)[C@@H]3CCCC[C@@H]32)c1`, the “activity change, negative = inhibition” value is -12.1% (inactive).

Consider `CCCN1CCN(C(=O)Cn2ncc3ccccc32)CC1`, for which the Potency was 25.1 µM (active).

As to `COc1ccc(NC(=O)c2ccco2)cc1NC(=O)COc1ccc(C)c(C)c1`, the Potency was 89.1 µM (active).

For the compound `Oc1ccccc1-c1nc(/C=C/c2ccc(F)cc2)no1`, the “activity change, negative = inhibition” value is -6.78% (inactive).

On to `Cc1ccc(CSc2oc(-c3cccs3)nc2S(=O)(=O)c2ccc(C)cc2)cc1`, for which the “activity change, negative = inhibition” value was -16.7% (inactive).

As for `CCCCc1nn2c(=O)cc(COC(=O)c3cccc(NC(=O)COc4ccccc4)c3)nc2s1`, the “activity change, negative = inhibition” value is -13.7% (inactive).

`CCN(C(=O)Cn1cc(S(=O)(=O)N2CCN(c3ccccc3F)CC2)c2ccccc2c1=O)c1ccc(C)c(C)c1`: the “activity change, negative = inhibition” value is -7.11% (inactive).

For the compound `Cc1noc(NS(=O)(=O)c2ccc(NC(=O)c3oc4ccc(F)cc4c3C)cc2)c1C`, the “activity change, negative = inhibition” value is -9.51% (inactive).

As for `COc1ccc(C(=O)Nc2nc(-c3ccc(OC)cc3)c(-c3ccc([N+](=O)[O-])cc3)s2)cc1`, the Potency was 79.4 µM (active).

On to `Cc1cc(C)c(NC(=O)CCc2c(C)nc3c(c(C)nn3C(C)(C)C)c2C)c(C)c1`, for which the “activity change, negative = inhibition” value was -21.1% (inactive).

In the case of `COc1ccccc1-n1c(-c2cc(-c3ccco3)[nH]n2)n[nH]c1=S`, the Potency was 50.1 µM (active).

Regarding `O=C(COC(=O)c1cc(S(=O)(=O)N2CCOCC2)ccc1Cl)NCCc1ccccc1`, the “activity change, negative = inhibition” value is -21.4% (inactive).

Turning to `CCCn1c2ccccc2c2cnn(CC(=O)NCC3CCN(Cc4ccc(C)cc4)CC3)c(=O)c21`, the “activity change, negative = inhibition” value is -12% (inactive).

In the case of `COC(=O)Nc1ccc(S(=O)(=O)Nc2cc(OC)nc(OC)n2)cc1`, the “activity change, negative = inhibition” value was -21.8% (inactive).

As to `Cc1ccc(Cc2c(C)nc3nc(SCC(=O)NCCN4CCOCC4)nn3c2C)cc1`, the “activity change, negative = inhibition” value is -8.3% (inactive).

For the compound `COc1cc(NS(=O)(=O)c2ccc(NC(=S)NC(=O)c3ccccc3)cc2)nc(OC)n1`, the “activity change, negative = inhibition” value was 6.46% (inactive).

Consider `O=C(O)c1cc(S(=O)(=O)Nc2ccc3cn[nH]c3c2)ccc1Br`, for which the Potency was 50.1 µM (active).

As to `C=CCC1=C/C(=C\c2c(N)n3nc(CC(=O)N4CCOCC4)sc3nc2=O)C=C(OC)C1=O`, the Potency was 31.6 µM (active).

`CCN(CC)CCCC(C)Nc1ccnc2cc(Cl)ccc12` (centres undefined): the “activity change, negative = inhibition” value is -3.31% [at 57.1 µM] (inactive).

`CCC(CC)C(=O)Nc1ccc(S(=O)(=O)Nc2nccs2)cc1`: the “activity change, negative = inhibition” value was -1.86% (inactive).

Turning to `CC1CCN(S(=O)(=O)c2ccc3c(ccn3CCC(=O)NCc3ccc(N(C)C)cc3)c2)CC1`, the “activity change, negative = inhibition” value was -16.5% (inactive).

Consider `O=C(COC(=O)c1ccc([N+](=O)[O-])o1)NC12CC3CC(CC(C3)C1)C2`, for which the Potency is 79.4 µM (active).

In the case of `Cc1c(C(=O)N(C)C)sc2c1c(=O)n(-c1ccc(F)cc1)c(=O)n2CC(=O)N(C)c1ccccc1`, the “activity change, negative = inhibition” value was -14.8% (inactive).

In the case of `COc1ccc(-c2cc3ccc(OCc4nn[nH]n4)cc3oc2=O)cc1`, the Potency was 17.8 µM (active).

For `CC(=O)c1sc(N2C(=O)c3oc4ccccc4c(=O)c3C2c2ccc(C)cc2)nc1C` (centres undefined), the “activity change, negative = inhibition” value was -12.5% (inactive).

Take `COc1cccc(NC(=O)C(=O)NCC(c2ccc3c(c2)OCO3)N2CCN(C)CC2)c1` (centres undefined): the “activity change, negative = inhibition” value was -11.4% (inactive).

For the compound `CC(C)S(=O)(=O)c1oc(-c2ccc(F)cc2)nc1S(=O)(=O)c1ccc(F)cc1`, the “activity change, negative = inhibition” value is -22.2% (inactive).

As for `CCOC(=O)Cc1csc(SCc2cc(=O)oc3cc(O)ccc23)n1`, the “activity change, negative = inhibition” value is -16.5% (inactive).

Turning to `COc1cc(CNCCSc2nnnn2C)ccc1OCc1ccc(Cl)cc1Cl`, the “activity change, negative = inhibition” value was -17.8% (inactive).

For `CCOC(=O)c1sc(NC(=O)CSc2nc(O)c(Cc3ccccc3)c(=O)[nH]2)nc1C`, the “activity change, negative = inhibition” value was 11.7% (inactive).

For `O=C1c2cccc3cccc(c23)N1CN1CCN(c2ccccn2)CC1`, the “activity change, negative = inhibition” value is -16.5% (inactive).

As to `O=C(CSc1ncc(-c2ccccc2)[nH]1)Nc1ccc(F)cc1F`, the “activity change, negative = inhibition” value is -20.8% (inactive).

Consider `OC[C@H]1O[C@@H](n2cnc3c(NC4CCCC4)ncnc32)[C@H](O)[C@H]1O`, for which the “activity change, negative = inhibition” value was -3.68% [at 57.1 µM] (inactive).

As to `CCOC(=O)c1ccc(NC(=O)CCS(=O)(=O)c2ccc3c(c2)oc(=O)n3C)cc1`, the “activity change, negative = inhibition” value is -17% (inactive).

In the case of `COc1ccccc1CNS(=O)(=O)c1cc(Br)cc2c1N(C(C)=O)C(C)C2` (centres undefined), the “activity change, negative = inhibition” value was -12.9% (inactive).

With `Cc1ccc(S(=O)(=O)n2nc(C)c(S(=O)(=O)N3CCCCCC3)c2C)cc1`, the “activity change, negative = inhibition” value is -12.3% (inactive).

Regarding `CCSC1=C(C#N)C(=O)n2c1cc1c2CCCC1`, the Potency was 12.6 µM (active).
